This is an account of results in PubChem BioAssay.

The nature of test [1]: sensitizers of A549 cells to miR-34 induction, primary screen, imaging, A549 dox-inducible miR-34, nuclei and caspase counts (AID 1347080;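 active = compounds whose cell count with miR-34 switched on is under 0.7 times the count with it off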). The following applies: A549 miR-34 inducible, Hoechst nuclei count, 48 h.
Test [2] is described as follows: phospholipid biosynthesis inhibitors in animal cells, primary screen, cell-based, LOPAC library, screen 4 (AID 1347384). The following applies: phospholipid biosynthesis inhibition screen, at 10 µM.
Test [3] is described as follows: viability rescue of complex I mutant cybrids, primary screen, cell-based, galactose medium, ATP luminescence (AID 1645843;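 active = z-score of at least 1.8 in each of two replicates, scored against plate mean and spread of sample wells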;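 note: positive z means more ATP and so rescue of galactose-driven cybrid death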). The following applies: complex I mutant cybrid cells, 72 h, stronger effect = higher value.
Test [4] in a line: circadian clock period modulators, cell-based, LOPAC library, luminescence reporter (AID 2774).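 Note: values are relative to mean of DMSO wells on each plate.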 The following applies: circadian reporter cells, at 7 µM, actives lie on both sides.
Test [5] relates to Hepatitis C virus NS3 helicase. In words: HCV NS3 helicase inhibitors, primary screen, biochemical, fluorescence polarization, LOPAC1280 library (AID 687035; in the data active = inhibition above about 37%). The following applies: Purified HCV NS3 helicase, Cy5-dT15 ssDNA binding fluorescence polarization; stronger effect = higher value; concentration not given here. (Polarisation of emitted light reports the rotation of a fluorescent probe.)

A short description of test [6]: Cy5 fluorescence quenching or enhancement artefacts, artefact control for HCV NS3 helicase inhibitor project, biochemical, LOPAC1280 (AID 687037). The following applies: Cy5-DNA-NS3h complex fluorescence interference counterscreen. Background: The purpose of a counterscreen is to sort out artefacts and off-target activity.
The mark [7] stands for this setting: stronger effect = lower value, cell number ratio, induced over uninduced.
Where [8] appears, read: measured here: relative caspase fold change +Dox/-Dox.
Where [9] appears, read: measured here: total cells with miR-34 induction, stronger effect = lower value.
Where [10] appears, read: measured here: total cells without miR-34 induction.

Structures are written as SMILES. Activity calls are given as the source filed them. Unless noted, the rule behind the calls is not given here.

For `Brc1cc2c(cc1[C@H]1Nc3ccccc3[C@H]3C=CC[C@H]31)OCO2`, the fold change is 1.18 (inactive) in test [1] (setting [7]) and 1.55 in test [1] (setting [8]). Besides, the cell count in test [1] (setting [9]) was 6800; in test [1] (setting [10]) it was 5750. Besides, the result in test [2] was inactive. Also, the z-score in test [3] is -0.59 (inactive).

The inhibition is the change of the read-out against control, counted positive when it falls. For the compound `O=C(O)/C(=C/c1c(C(=O)O)[nH]c2cc(Cl)cc(Cl)c12)c1ccccc1`, in test [4], the period change was 0.21 h (inactive). Besides, in test [5], the inhibition is 0% (inactive). For the same compound, in test [6], the fluorescence ratio (interference) was 1 (inactive). In addition, the fold change in test [1] (setting [7]) is 1.07 (inactive); in test [1] (setting [8]), 0.725. Further, the cell count in test [1] (setting [9]) came out at 9940; in test [1] (setting [10]), 9320. In addition, the compound was called inactive in test [2]. Moreover, the z-score in test [3] was 1.03 (inactive).

As for `OCC1NCC(O)C(O)C1O` (centres undefined), in test [4], the period change was 0.035 h (inactive). In addition, in test [5], the inhibition is -2% (inactive). Further, the fluorescence ratio (interference) in test [6] is 1 (inactive). The fold change in test [1] (setting [7]) is 0.93 (inactive); in test [1] (setting [8]), 1.34. In addition, the cell count in test [1] (setting [9]) was determined as 9950; in test [1] (setting [10]), 10700. In addition, the result in test [2] was inactive. For the same compound, in test [3], the z-score is -0.145 (inactive).

For `O=C(CCc1ccncc1)NNC(=O)N1Cc2ccccc2Oc2ccc(Cl)cc21`, the fold change is 1.04 (inactive) in test [1] (setting [7]) and 1.18 in test [1] (setting [8]). For the same compound, the cell count in test [1] (setting [9]) came to 8820; in test [1] (setting [10]) it was 8460. Also, the result in test [2] was inactive. Moreover, the z-score in test [3] was -0.355 (inactive).

Take `NC1(C(=O)O)CCc2cc(C(=O)O)ccc21` (centres undefined): the period change in test [4] is 0.185 h (inactive). The inhibition in test [5] is -1% (inactive). In addition, the fluorescence ratio (interference) in test [6] was 1 (inactive). The values for the fold change in test [1] (setting [7]) and in test [1] (setting [8]) were 0.993 (inactive) and 1.76, respectively. Moreover, the cell count stood at 10900 in test [1] (setting [9]) and 11000 in test [1] (setting [10]). Besides, the outcome in test [2] was inactive. The z-score in test [3] is 0.185 (inactive).

Take `OC[C@H]1NC[C@@H](O)[C@@H]1O`: the period change in test [4] is -0.11 h (inactive). The inhibition in test [5] is -3% (inactive). The fluorescence ratio (interference) in test [6] is 1 (inactive). The fold change in test [1] (setting [7]) was 0.888 (inactive); in test [1] (setting [8]) it was 1.22. The cell count in test [1] (setting [9]) came to 8680; in test [1] (setting [10]), 9770. Moreover, in test [2], the result was inactive. The z-score in test [3] is 0.015 (inactive).

As to `OC[C@H]1O[C@@H](n2cnc3cncnc32)[C@H](O)[C@@H]1O`, the period change in test [4] is 0.1 h (inactive). The inhibition in test [5] is -4% (inactive). In addition, the fluorescence ratio (interference) in test [6] is 1 (inactive). For the same compound, the fold change is 1.03 (inactive) in test [1] (setting [7]) and 1.29 in test [1] (setting [8]). Also, the cell count stood at 10800 in test [1] (setting [9]) and 10600 in test [1] (setting [10]). Further, the outcome in test [2] was inactive. In addition, the z-score in test [3] is -0.28 (inactive).

For the compound `CCCC(=O)NCCc1c2n(c3ccc(OC)cc13)CCCc1ccccc1-2`, in test [4], the period change was 0.06 h (inactive). Besides, the inhibition in test [5] was 0% (inactive). Further, the fluorescence ratio (interference) in test [6] is 1 (inactive). Further, the values for the fold change in test [1] (setting [7]) and in test [1] (setting [8]) were 1.08 (inactive) and 0.293, respectively. Moreover, the cell count in test [1] (setting [9]) was found to be 8600; in test [1] (setting [10]), 7960. The compound was classed as inactive in test [2]. Moreover, the z-score in test [3] is -0.27 (inactive).

On to `CCCCCCCCCCCCCCSCC(=O)O`, for which, in test [4], the period change was -0.08 h (inactive). Besides, the inhibition in test [5] is -2% (inactive). Further, in test [6], the fluorescence ratio (interference) is 1 (inactive). The values for the fold change in test [1] (setting [7]) and in test [1] (setting [8]) were 0.985 (inactive) and 1.37, respectively. Besides, the cell count was 9840 in test [1] (setting [9]) and 9990 in test [1] (setting [10]). Also, in test [2], the compound was classed as inactive. Moreover, the z-score in test [3] was -0.24 (inactive).

Consider `O=C(O)Cc1c[nH]c2ccc(O)cc12`, for which the period change in test [4] was -0.095 h (inactive). For the same compound, the inhibition in test [5] is -2% (inactive). For the same compound, in test [6], the fluorescence ratio (interference) was 1 (inactive). In addition, the fold change in test [1] (setting [7]) is 1.08 (inactive); in test [1] (setting [8]), 0.669. Besides, the values for the cell count in test [1] (setting [9]) and in test [1] (setting [10]) were 9930 and 9210, respectively. Also, the outcome in test [2] was inactive. In addition, the z-score in test [3] was 0.08 (inactive).
